Assay results taken from PubChem BioAssay AID1159580 (chemical genetic matrix, 2015).
Hit rate of the full screen: of about 5,500 compounds, about 2,000 (36%) were called active. About 18% were inconclusive and are not listed. Rule as the data show it: active = normalized growth mostly below about 0.91 (no sharp cut-off); inconclusive = no clear call, values can overlap the other calls; inactive = mostly above about 0.92. Some of the results follow.

Assay: chemical genetic growth profiling, strain panel (AID 1159580);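 also: tested at 20 µM; growth read once vehicle control cultures reached saturation at 30 °C; 1 = growth at the plate median or of vehicle wells; lower values mean less growth of the strain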
Conditions: growth OD
[1] = S. cerevisiae deletion strains, locus YAL013W, strain DEP1, active compounds read low
[2] = S. cerevisiae deletion strains, locus YBR229C, strain ROT2, active compounds read low
[3] = S. cerevisiae deletion strains, locus YDL101C, strain DUN1, active compounds read low
[4] = S. cerevisiae deletion strains, locus YDL134C, strain PPH21, active compounds read low
[5] = S. cerevisiae deletion strains, locus YDR150W, strain NUM1, active compounds read low
[6] = S. cerevisiae deletion strains, locus YEL061C, strain CIN8, active compounds read low
[7] = S. cerevisiae deletion strains, locus YGR078C, strain PAC10, active compounds read low
[8] = S. cerevisiae deletion strains, locus YHR030C, strain SLT2, active compounds read low
[9] = S. cerevisiae deletion strains, locus YHR087W, strain rtc3, active compounds read low
[10] = S. cerevisiae deletion strains, locus YJR043C, strain POL32, active compounds read low
[11] = S. cerevisiae deletion strains, locus YJR075W, strain HOC1, active compounds read low
[12] = S. cerevisiae deletion strains, locus YLR039C, strain RIC1, active compounds read low
[13] = S. cerevisiae deletion strains, locus YLR058C, strain SHM2 (second series), active compounds read low
[14] = S. cerevisiae deletion strains, locus YLR085C, strain ARP6, active compounds read low
[15] = S. cerevisiae deletion strains, locus YLR262C, strain YPT6, active compounds read low
[16] = S. cerevisiae deletion strains, locus YML094W, strain GIM5, active compounds read low
[17] = S. cerevisiae deletion strains, locus YMR219W, strain ESC1, active compounds read low
[18] = S. cerevisiae deletion strains, locus YMR263W, strain SAP30, active compounds read low
[19] = S. cerevisiae deletion strains, locus YNL153C, strain GIM3, active compounds read low
[20] = S. cerevisiae deletion strains, locus YNL298W, strain CLA4 (second series), active compounds read low
[21] = S. cerevisiae deletion strains, locus YNL322C, strain KRE1, active compounds read low
[22] = S. cerevisiae deletion strains, locus YNR030W, strain Alg12, active compounds read low
[23] = S. cerevisiae deletion strains, locus YPL055C, strain LGE1, active compounds read low
[24] = S. cerevisiae deletion strains, locus YPL241C, strain CIN2, active compounds read low
[25] = S. cerevisiae deletion strains, locus YPR135W, strain CTF4, active compounds read low

Measured: normalized growth

COC(=O)c1ccccc1CSc1nccc(C(F)(F)F)n1
inactive: [1] 0.963 | [2] 0.938 | S. cerevisiae deletion strains, locus YCL061C, strain MRC1, active compounds read low 0.956 | [3] 0.978 | [5] 0.939 | [6] 0.917 | [7] 0.927 | S. cerevisiae deletion strains, locus YGR229C, strain SMI1, active compounds read low 0.969 | [9] 0.913 | [10] 0.957 | S. cerevisiae deletion strains, locus YKL190W, strain CNB1, active compounds read low 0.931 | [13] 0.959 | [16] 0.946 | [17] 0.969 | [18] 0.975 | [19] 0.952 | [20] 0.895 | [21] 0.962 | [23] 0.849 | [24] 0.859 | [25] 0.657 | S. cerevisiae strains, strain wild type, active compounds read low 0.926
active: [4] 0.86 | [8] 0.671 | [11] 0.882 | [12] 0.743 | [14] 0.661 | [15] 0.752 | [22] 0.861

CCOC(=O)c1cnc2nc(SC)nn2c1N
inactive: [1] 0.997 | [2] 1 | [3] 0.955 | [4] 0.995 | [5] 0.968 | [6] 1 | [7] 0.971 | [8] 0.855 | [9] 0.994 | [10] 0.935 | [11] 0.984 | [12] 1.03 | [13] 0.994 | [14] 0.88 | [15] 1.01 | [16] 0.942 | [17] 0.993 | [18] 0.983 | S. cerevisiae deletion strains, locus YMR307W, strain GAS1, active compounds read low 0.909 | S. cerevisiae deletion strains, locus YNL128W, strain TEP1, active compounds read low 0.988 | [19] 0.956 | [20] 0.968 | [21] 0.998 | [22] 0.982 | [23] 0.942 | [24] 0.982 | [25] 0.894

CCOC(=O)c1cnc2c(c(C)nn2C)c1Sc1nnc(SC)s1
active: S. cerevisiae deletion strains, locus YAR019C, strain CDC15, active compounds read low 0.847 | S. cerevisiae deletion strains, locus YBL105C, strain PKC1, active compounds read low 0.872 | S. cerevisiae deletion strains, locus YBR135W, strain CKS1, active compounds read low 0.874 | S. cerevisiae deletion strains, locus YBR136W, strain MEC1, active compounds read low 0.867 | S. cerevisiae deletion strains, locus YBR160W, strain CDC28, active compounds read low 0.876 | S. cerevisiae deletion strains, locus YDL017W, strain CDC7, active compounds read low 0.875 | S. cerevisiae deletion strains, locus YDL028C, strain MPS1, active compounds read low 0.882 | [3] 0.911 | S. cerevisiae deletion strains, locus YDL132W, strain cdc53, active compounds read low 0.841 | S. cerevisiae deletion strains, locus YDR052C, strain DBF4, active compounds read low 0.89 | S. cerevisiae deletion strains, locus YDR054C, strain cdc34, active compounds read low 0.779 | S. cerevisiae deletion strains, locus YDR226W, strain ADK1, active compounds read low 0.871 | S. cerevisiae deletion strains, locus YER123W, strain YCK3, active compounds read low 0.615 | S. cerevisiae deletion strains, locus YER133W, strain GLC7, active compounds read low 0.657 | S. cerevisiae deletion strains, locus YFL009W, strain cdc4, active compounds read low 0.851 | S. cerevisiae deletion strains, locus YFL029C, strain CAK1, active compounds read low 0.845 | S. cerevisiae deletion strains, locus YFR003C, strain YPI1, active compounds read low 0.887 | S. cerevisiae deletion strains, locus YFR019W, strain FAB1, active compounds read low 0.73 | S. cerevisiae deletion strains, locus YFR028C, strain CDC14, active compounds read low 0.891 | S. cerevisiae deletion strains, locus YGR092W, strain DBF2, active compounds read low 0.431 | [8] 0.565 | S. cerevisiae deletion strains, locus YIL147C, strain SLN1, active compounds read low 0.857 | S. cerevisiae deletion strains, locus YJR016C, strain ILV3, active compounds read low 0.859 | S. cerevisiae deletion strains, locus YJR066W, strain TOR1 (second series), active compounds read low 0.497 | S. cerevisiae deletion strains, locus YKL193C, strain SDS22, active compounds read low 0.859 | S. cerevisiae deletion strains, locus YKL203C, strain TOR2, active compounds read low 0.683 | S. cerevisiae deletion strains, locus YLR113W, strain HOG1, active compounds read low 0.505 | S. cerevisiae deletion strains, locus YLR403W, strain SFP1, active compounds read low 0.549 | S. cerevisiae deletion strains, locus YMR001C, strain CDC5, active compounds read low 0.855 | S. cerevisiae deletion strains, locus YMR277W, strain FCP1, active compounds read low 0.852 | S. cerevisiae deletion strains, locus YNL006W, strain LST8, active compounds read low 0.881 | S. cerevisiae deletion strains, locus YNL161W, strain CBK1, active compounds read low 0.88 | S. cerevisiae deletion strains, locus YNL207W, strain RIO2, active compounds read low 0.844 | S. cerevisiae deletion strains, locus YNL222W, strain SSU72, active compounds read low 0.867 | S. cerevisiae deletion strains, locus YNL307C, strain MCK1 (second series), active compounds read low 0.596 | S. cerevisiae deletion strains, locus YOL078W, strain AVO1, active compounds read low 0.859 | S. cerevisiae deletion strains, locus YOR329C, strain SCD5, active compounds read low 0.872 | S. cerevisiae deletion strains, locus YPL153C, strain RAD53, active compounds read low 0.62 | S. cerevisiae deletion strains, locus YPL209C, strain IPL1, active compounds read low 0.886 | S. cerevisiae deletion strains, locus YPL256C, strain CLN2, active compounds read low 0.789 | S. cerevisiae deletion strains, locus YPR025C, strain CCL1, active compounds read low 0.879 | S. cerevisiae deletion strains, strain TSCII, active compounds read low 0.846
inactive: S. cerevisiae deletion strains, locus YDL108W, strain KIN28, active compounds read low 0.899 | S. cerevisiae deletion strains, locus YDL214C, strain PRR2, active compounds read low 0.796 | S. cerevisiae deletion strains, locus YDR477W, strain SNF1, active compounds read low 0.719 | S. cerevisiae deletion strains, locus YGR040W, strain KSS1, active compounds read low 0.742 | S. cerevisiae deletion strains, locus YGR052W, strain FMP48, active compounds read low 0.847 | S. cerevisiae deletion strains, locus YHR079C, strain IRE1, active compounds read low 0.649 | S. cerevisiae deletion strains, locus YHR082C, strain KSP1, active compounds read low 0.779 | S. cerevisiae deletion strains, locus YHR205W, strain SCH9, active compounds read low 0.744 | S. cerevisiae deletion strains, locus YJL095W, strain BCK1, active compounds read low 0.69 | S. cerevisiae deletion strains, locus YJL128C, strain PBS2, active compounds read low 0.945 | S. cerevisiae deletion strains, locus YJL157C, strain FAR1, active compounds read low 0.739 | S. cerevisiae deletion strains, locus YJR066W, strain TOR1, active compounds read low 0.644 | S. cerevisiae deletion strains, locus YKL048C, strain ELM1, active compounds read low 0.902 | S. cerevisiae deletion strains, locus YKL067W, strain YNK1, active compounds read low 0.821 | S. cerevisiae deletion strains, locus YKL101W, strain HSL1, active compounds read low 0.865 | S. cerevisiae deletion strains, locus YLR133W, strain CKI1, active compounds read low 0.808 | S. cerevisiae deletion strains, locus YML070W, strain DAK1, active compounds read low 0.759 | S. cerevisiae deletion strains, locus YMR205C, strain PFK2 (second series), active compounds read low 0.859 | S. cerevisiae deletion strains, locus YNL020C, strain ARK1, active compounds read low 0.802 | S. cerevisiae deletion strains, locus YNL183C, strain NPR1, active compounds read low 0.715 | S. cerevisiae deletion strains, locus YOL136C, strain PFK27, active compounds read low 0.714 | S. cerevisiae deletion strains, locus YOR061W, strain CKA2, active compounds read low 0.813 | S. cerevisiae deletion strains, locus YOR119C, strain RIO1, active compounds read low 0.77 | S. cerevisiae deletion strains, locus YOR231W, strain MKK1, active compounds read low 0.701 | S. cerevisiae deletion strains, locus YPL031C, strain PHO85, active compounds read low 0.67 | S. cerevisiae deletion strains, locus YPL204W, strain HRR25, active compounds read low 0.667 | S. cerevisiae deletion strains, locus YPR106W, strain ISR1, active compounds read low 0.934 | S. cerevisiae deletion strains, locus YPR111W, strain DBF20, active compounds read low 0.928 | S. cerevisiae deletion strains, strain NNK1, active compounds read low 0.917
